Bioassay records: PubChem BioAssay, National Center for Advancing Translational Sciences (NCATS)
Tau fluor cs = counter-screen for tau fibril formation inhibitors; tau K18 P301L Alexa594 fluorescence, heparin fibrillization; hit rate 0.93% among 280,000; Potency, µM (top dose mostly 57.7 µM), without a hit: top-dose activity change, negative = decrease; active = well fitted curve in the direction sought with a large enough effect; inconclusive = small, poorly fitted or top-dose-only effect, or another doubt; inactive = no such curve, though single readings can be large; an effect the other way counts as inactive or inconclusive; note: potency is the fitted concentration of half-maximal effect; % is set by controls: 0 for no effect and ±100 for the full control effect; nearly all actives have a fitted effect of over 55% in size
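Human tau K18 P301L (15 uM unlabeled, 0.24 uM Alexa 594-labeled) in 100 mM sodium acetate pH 7 with 20 uM heparin, 6 hr at 37 C. ThT 30 uM added, 1 hr ambient; Alexa 594 FP and total fluorescence read at 555/632 nm.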
USP1-UAF1 inh = USP1/UAF1 (human) deubiquitinase inhibition. O94782. recombinant USP1/UAF1, Ub-Rhodamine cleavage fluorescence. Potency, µM (doses to about 57.1 µM), without a hit: top-dose activity change, negative = inhibition, most hits filed as inhibitors. hit rate 0.23% among 390,000. AID 743255; active = well fitted curve in the direction sought with a large enough effect; inconclusive = small, poorly fitted or top-dose-only effect, or another doubt; inactive = no such curve, though single readings can be large; an effect the other way counts as inactive or inconclusive; note: potency is the fitted concentration of half-maximal effect; % is set by controls: 0 for no effect and ±100 for the full control effect; nearly all actives have a fitted effect of over 60% in size
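High-throughput fluorogenic screen: 1nM USP1/UAF1 complex, Ub-Rho substrate 150nM final, 50mM HEPES pH 7.8 with 0.5mM EDTA, 0.1 mg/ml BSA, 1mM TCEP and 0.01% Tween-20.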
Tau ThT inhib = inhibitors of human tau fibril formation, thioflavin T binding; AID 1460; Potency, µM (series often up to 57.4 µM), without a hit: at the highest dose activity, negative = inhibition, most hits filed as inhibitors; hit rate 2.1% among 270,000; recombinant tau K18 P301L (four-repeat tau fragment), heparin-induced fibrillization, ThT fluorescence; P10636; active = well fitted curve in the direction sought with a large enough effect; inconclusive = small, poorly fitted or top-dose-only effect, or another doubt; inactive = no such curve, though single readings can be large; an effect the other way counts as inactive or inconclusive; note: potency is the fitted concentration of half-maximal effect; % is set by controls: 0 for no effect and ±100 for the full control effect; nearly all actives have a fitted effect of over 55% in size
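Heparin-induced (20 uM) aggregation of recombinant human K18 P301L tau, 15 uM unlabeled with 0.24 uM labeled, pH 7 acetate buffer, 6 hr at 37 C with compound. Fibrils quantified by 30 uM ThT fluorescence after 1 hr ambient incubation.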
Coupling enz = coupling enzyme interference in Giardia aldolase counter-screen. coupling enzyme system counterscreen, AmpLite Red fluorescence. activity change, negative = inhibition, % at 58.2 µM, hits read low. hit rate 0.67% among 290,000. AID 2472; in the data active = activity change below about -30%; note: % is set by controls: 0 for no effect and ±100 for the full control effect
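Compounds tested against the coupling enzymes alone at 57.5 uM final; readout was AmpLite Red fluorescence (525/598 nm) after 20 min at RT.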
Tau fibril FP = inhibitors of human tau fibril formation. P10636. Potency, µM (titrated, usually from 57.7 µM), inactives show top-dose activity, negative = inhibition, hits mostly inhibitors. K18 P301L tau heparin fibrillization, Alexa594 FP, 6 h. hit rate 0.39% among 280,000; active = well fitted curve in the direction sought with a large enough effect; inconclusive = small, poorly fitted or top-dose-only effect, or another doubt; inactive = no such curve, though single readings can be large; an effect the other way counts as inactive or inconclusive; note: potency is the fitted concentration of half-maximal effect; % is set by controls: 0 for no effect and ±100 for the full control effect; nearly all actives have a fitted effect of over 55% in size
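FP of Alexa 594-tau after heparin (20 uM) induction. Substrate: human K18 P301L, 15 uM unlabeled, 0.24 uM labeled. Buffer 100 mM sodium acetate pH 7. 6 hr, 37 C.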
CASP1 redox cat = caspase-1 inhibition with catalase present. shares compounds with Coupling enz. caspase-1 Ac-WEHD-AFC fluorescence rate, catalase buffer. Potency, µM (top dose mostly 57.5 µM), for inactives: top-dose activity change, negative = inhibition, actives largely listed as inhibitors. 30 tested, under 10 active
Target sequence (P29466 120-297 limits assumed): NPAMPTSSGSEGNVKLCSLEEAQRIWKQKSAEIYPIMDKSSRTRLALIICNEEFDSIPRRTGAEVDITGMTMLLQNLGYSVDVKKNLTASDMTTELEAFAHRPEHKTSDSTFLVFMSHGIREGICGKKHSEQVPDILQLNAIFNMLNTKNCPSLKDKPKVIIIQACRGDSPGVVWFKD
Target sequence (P29466 317-404 limits assumed): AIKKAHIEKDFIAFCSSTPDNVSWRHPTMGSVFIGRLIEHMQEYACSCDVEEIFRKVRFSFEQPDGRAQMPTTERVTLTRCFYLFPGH
Casp1 confirm = blocks human caspase-1 activity in concentration-response; shares compounds with Coupling enz; purified caspase-1, fluorogenic substrate cleavage; Potency, µM (top dose mostly 57.5 µM), for inactives: top-dose activity change, negative = inhibition, hits mostly inhibitors; hit rate 20% among 60; AID 896
Casp7 confirm = blocks human caspase-7 activity in concentration-response | shares compounds with Coupling enz | recombinant caspase-7, fluorogenic substrate cleavage | Potency, µM (titrated, usually from 57.5 µM), for the others: at the top dose activity change, negative = inhibition, most hits filed as inhibitors | 60 tested, under 10 active; active = well fitted inhibition curve with a large enough effect in the main read-out, with a control signal flat, not every such curve was filed as active; inconclusive = small, poorly fitted or top-dose-only effect, or a change in a side signal; inactive = no such curve, though single readings can be large or run the other way
Target sequence (P55210 24-198 limits assumed): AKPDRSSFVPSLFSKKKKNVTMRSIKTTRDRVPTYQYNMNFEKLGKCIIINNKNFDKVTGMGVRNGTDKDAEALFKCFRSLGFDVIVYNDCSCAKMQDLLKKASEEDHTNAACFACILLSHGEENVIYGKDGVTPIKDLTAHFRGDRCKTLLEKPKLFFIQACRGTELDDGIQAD
Target sequence (P55210 207-303 limits assumed): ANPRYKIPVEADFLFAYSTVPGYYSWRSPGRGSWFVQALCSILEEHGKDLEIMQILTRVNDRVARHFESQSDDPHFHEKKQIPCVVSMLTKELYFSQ
Casp7 cysteine = inhibits caspase-7 in cysteine buffer, redox counter-screen; shares compounds with Coupling enz; caspase-7 enzyme with cysteine, fluorogenic substrate, redox counterscreen; Potency, µM (top dose mostly 57.5 µM), inactives show at the top dose activity change, negative = inhibition, usual class: inhibitors; 60 tested, under 10 active; AID 908
CASP7 redox cat = counter-screen for redox active caspase-7 inhibitors: catalase buffer | Potency, µM (top dose mostly 57.5 µM), without a hit: at the highest dose activity, negative = inhibition, most hits filed as inhibitors | Caspase-7 Ac-DEVD-AFC fluorescence rate, catalase buffer | shares compounds with Coupling enz | 30 tested, under 10 active | AID 909
Casp1 cysteine = counter-screen for redox active caspase-1 inhibitors: cysteine buffer; Potency, µM (top dose mostly 57.5 µM), for the others: at the highest dose activity change, negative = inhibition, most hits filed as inhibitors; shares compounds with Coupling enz; AID 929; recombinant caspase-1, fluorogenic substrate, cysteine buffer; 60 tested, under 10 active
The depositor's hits bear a star; ! = not confirmed by another sample; [ ] = remark or other dose. Sampled rows, rich in hits. Any-hit rate of the full collection: about 2.3%. Unless noted, calls come from the whole dose curve; as a rule, active = well fitted inhibition curve with a large enough effect in the main read-out, with a control signal flat; inconclusive = small, poorly fitted or top-dose-only effect, or a change in a side signal; inactive = no such curve, though single readings can be large or run the other way.

Results for CC(=O)n1nc(-c2ccco2)nc1SCc1ccccc1 ?
Tau fluor cs: -6%; USP1-UAF1 inh: -16%; Tau ThT inhib: inconclusive; Coupling enz: 1; Tau fibril FP: 2%; Casp1 confirm: -3%; Casp7 confirm: 2%; Casp7 cysteine: -1%; Casp1 cysteine: 8%

Results for COc1ccccc1NC(=O)C1CCC(CNS(=O)(=O)c2ccc3c(c2)CC(C)N3C(C)=O)CC1 (configuration not stated) ?
Tau fluor cs: -16%; USP1-UAF1 inh: -13%; Tau ThT inhib: -5%; Tau fibril FP: 4%

What do the screens show for `COC(=O)c1ccc(C2c3c(-c4ccccc4O)n[nH]c3C(=O)N2Cc2cccnc2)cc1` (configuration not stated)?
Tau fluor cs: -6%; USP1-UAF1 inh: -23%; Tau ThT inhib: 7%; Tau fibril FP: -8%

What do the screens show for `CCc1cccc(C)c1NC(=S)NCC1CCN(c2ccc(OC)cc2)C1` (configuration not stated)?
Tau fluor cs: inconclusive; USP1-UAF1 inh: -11%; Tau ThT inhib: inconclusive; Coupling enz: -6; Tau fibril FP: -7%

How did COc1cc(/C=C(/C(=O)c2cccs2)c2nc3ccccc3[nH]2)ccc1O do in these assays?
Tau fluor cs: inconclusive; USP1-UAF1 inh: -18%; Tau ThT inhib: inconclusive; Coupling enz: 3; Tau fibril FP: 2%

What do the screens show for `CCOC(=O)c1c(NC(=O)COC(=O)c2cccnc2OCC)sc(C(=O)N(CC)CC)c1C`?
USP1-UAF1 inh: -33%

How did COc1ccc2c(c1)Cc1sc(NC(=O)c3cccs3)nc1-2 do in these assays?
Tau fluor cs: inconclusive; USP1-UAF1 inh: inconclusive; Tau ThT inhib: 13µM*; Coupling enz: -35*; Tau fibril FP: inconclusive; CASP1 redox cat: inconclusive; Casp1 confirm: -48%; Casp7 confirm: -12%; Casp7 cysteine: -13%; CASP7 redox cat: -12%; Casp1 cysteine: -54%

What do the screens show for `O=C(O)c1cc(O)c2c(c1)C(=O)c1cccc(O)c1C2=O`?
Tau fluor cs: 18µM*![quencher]; USP1-UAF1 inh: inconclusive; Tau ThT inhib: 18µM*; Coupling enz: -8; Tau fibril FP: inconclusive; CASP1 redox cat: inconclusive; Casp1 confirm: inconclusive; Casp7 confirm: -1%; Casp7 cysteine: 1%; CASP7 redox cat: -16%; Casp1 cysteine: inconclusive

How did O=C1C(SCCO)=C(SCCO)C(=O)c2ccccc21 do in these assays?
Tau fluor cs: 2µM*[quencher]; USP1-UAF1 inh: 6.3µM*; Tau ThT inhib: 14µM*; Coupling enz: -56*; Tau fibril FP: 2.5µM*; Casp1 confirm: -44%; Casp7 confirm: -18%; Casp7 cysteine: -14%; Casp1 cysteine: -8%

How did O=C1Cc2ccccc2C(=O)N1CCc1ccccc1 do in these assays?
Tau fluor cs: -17%; USP1-UAF1 inh: 5.6µM*; Tau ThT inhib: -10%; Coupling enz: -47*; Tau fibril FP: inconclusive; Casp1 confirm: 6.3µM*; Casp7 confirm: 10µM*; Casp7 cysteine: -3%; Casp1 cysteine: -1%

What do the screens show for `COc1cc2ncc(C(=O)c3ccc(C)cc3)c(N3CCCCC3)c2cc1OC`?
Tau fluor cs: -23%; USP1-UAF1 inh: -17%; Tau ThT inhib: inconclusive; Tau fibril FP: -10%
